Assay results as given in PMC11006913.

How the values were obtained:
Assay in all cases: PBM; 200 nM protein, PBS
Conditions in all cases: dsDNA, one strand shown
VAX1 [1] = target: VAX1 (Homo sapiens, UniProt Q5SQQ9 86-172)
VAX1 [2] = target: VAX1 (Homo sapiens, UniProt Q5SQQ9 86-172, T142I)
VAX1 [3] = target: VAX1 (Homo sapiens, UniProt Q5SQQ9 86-172, K157R)
NKX3-2 [4] = target: NKX3-2 (Homo sapiens, UniProt P78367 192-278, P234S)
NKX3-2 [5] = target: NKX3-2 (Homo sapiens, UniProt P78367 192-278)
Sequence of NKX3-2 (Homo sapiens, UniProt P78367 192-278) (P78367 192-278): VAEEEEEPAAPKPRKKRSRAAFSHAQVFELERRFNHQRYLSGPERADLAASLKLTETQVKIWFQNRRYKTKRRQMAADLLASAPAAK

Sequence of VAX1 (Homo sapiens, UniProt Q5SQQ9 86-172, T142I) (Q5SQQ9 86-172 T142I): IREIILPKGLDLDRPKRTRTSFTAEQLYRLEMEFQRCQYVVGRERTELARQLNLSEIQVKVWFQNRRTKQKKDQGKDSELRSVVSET
Sequence of VAX1 (Homo sapiens, UniProt Q5SQQ9 86-172, K157R) (Q5SQQ9 86-172 K157R): as the sequence (Q5SQQ9 86-172 T142I) above, with I57T, K72R counted along it
Sequence of VAX1 (Homo sapiens, UniProt Q5SQQ9 86-172) (Q5SQQ9 86-172): as the sequence (Q5SQQ9 86-172 T142I) above, with I57T counted along it
Sequence of NKX3-2 (Homo sapiens, UniProt P78367 192-278, P234S) (P78367 192-278 P234S): as the sequence (P78367 192-278) above, with P43S counted along it

| Sequence | binding signal (VAX1 [1]) | binding signal (VAX1 [2]) | binding signal (VAX1 [3]) | binding signal (NKX3-2 [4]) | binding signal (NKX3-2 [5]) |
| --- | --- | --- | --- | --- | --- |
| CGCGCTAG | 7.18 upbm affinity estimate (log intensity, higher = more binding, comparable within an allelic series) | 7.3 upbm affinity estimate (log intensity, higher = more binding, comparable within an allelic series) | 7.16 upbm affinity estimate (log intensity, higher = more binding, comparable within an allelic series) | – | – |
| ATAACGTG | 9.01 upbm affinity estimate (log intensity, higher = more binding, comparable within an allelic series) | 8.66 upbm affinity estimate (log intensity, higher = more binding, comparable within an allelic series) | 8.79 upbm affinity estimate (log intensity, higher = more binding, comparable within an allelic series) | – | – |
| CATTTAAG | 10.9 upbm affinity estimate (log intensity, higher = more binding, comparable within an allelic series) | 10.6 upbm affinity estimate (log intensity, higher = more binding, comparable within an allelic series) | 10.6 upbm affinity estimate (log intensity, higher = more binding, comparable within an allelic series) | – | – |
| ATATGTCC | 9.38 upbm affinity estimate (log intensity, higher = more binding, comparable within an allelic series) | 8.89 upbm affinity estimate (log intensity, higher = more binding, comparable within an allelic series) | 9.07 upbm affinity estimate (log intensity, higher = more binding, comparable within an allelic series) | – | – |
| ATATCGAA | 8.69 upbm affinity estimate (log intensity, higher = more binding, comparable within an allelic series) | 8.53 upbm affinity estimate (log intensity, higher = more binding, comparable within an allelic series) | – | – | – |
| GCGCCGGA | 7.27 upbm affinity estimate (log intensity, higher = more binding, comparable within an allelic series) | 7.29 upbm affinity estimate (log intensity, higher = more binding, comparable within an allelic series) | 7.2 upbm affinity estimate (log intensity, higher = more binding, comparable within an allelic series) | – | – |
| ATTTATAA | 10.7 upbm affinity estimate (log intensity, higher = more binding, comparable within an allelic series) | 10.5 upbm affinity estimate (log intensity, higher = more binding, comparable within an allelic series) | 10.4 upbm affinity estimate (log intensity, higher = more binding, comparable within an allelic series) | – | – |
| AAGTAAAT | 10.5 upbm affinity estimate (log intensity, higher = more binding, comparable within an allelic series) | 10.2 upbm affinity estimate (log intensity, higher = more binding, comparable within an allelic series) | 10.2 upbm affinity estimate (log intensity, higher = more binding, comparable within an allelic series) | – | – |
| ACAATAAT | 11.2 upbm affinity estimate (log intensity, higher = more binding, comparable within an allelic series) | 11 upbm affinity estimate (log intensity, higher = more binding, comparable within an allelic series) | 10.9 upbm affinity estimate (log intensity, higher = more binding, comparable within an allelic series) | – | – |
| AAGTAGCT | 9.67 upbm affinity estimate (log intensity, higher = more binding, comparable within an allelic series) | 9.41 upbm affinity estimate (log intensity, higher = more binding, comparable within an allelic series) | 9.35 upbm affinity estimate (log intensity, higher = more binding, comparable within an allelic series) | 11.8 upbm affinity estimate (log intensity, higher = more binding, comparable within an allelic series) | 11.9 upbm affinity estimate (log intensity, higher = more binding, comparable within an allelic series) |
| CAATCTAG | 9.1 upbm affinity estimate (log intensity, higher = more binding, comparable within an allelic series) | 8.87 upbm affinity estimate (log intensity, higher = more binding, comparable within an allelic series) | 8.9 upbm affinity estimate (log intensity, higher = more binding, comparable within an allelic series) | – | – |
| CCGGCTTC | 6.96 upbm affinity estimate (log intensity, higher = more binding, comparable within an allelic series) | 7.09 upbm affinity estimate (log intensity, higher = more binding, comparable within an allelic series) | 6.93 upbm affinity estimate (log intensity, higher = more binding, comparable within an allelic series) | – | – |
| AAGGTCAT | 9.64 upbm affinity estimate (log intensity, higher = more binding, comparable within an allelic series) | 9.26 upbm affinity estimate (log intensity, higher = more binding, comparable within an allelic series) | 9.4 upbm affinity estimate (log intensity, higher = more binding, comparable within an allelic series) | – | – |
| CGTTGGGC | 7.21 upbm affinity estimate (log intensity, higher = more binding, comparable within an allelic series) | 7.31 upbm affinity estimate (log intensity, higher = more binding, comparable within an allelic series) | 7.23 upbm affinity estimate (log intensity, higher = more binding, comparable within an allelic series) | – | – |
| AAATTAGC | 11.9 upbm affinity estimate (log intensity, higher = more binding, comparable within an allelic series) | 11.5 upbm affinity estimate (log intensity, higher = more binding, comparable within an allelic series) | 11.6 upbm affinity estimate (log intensity, higher = more binding, comparable within an allelic series) | – | – |
| CGACCCAG | 7.38 upbm affinity estimate (log intensity, higher = more binding, comparable within an allelic series) | 7.45 upbm affinity estimate (log intensity, higher = more binding, comparable within an allelic series) | 7.3 upbm affinity estimate (log intensity, higher = more binding, comparable within an allelic series) | – | – |
| CCAATCTA | 9.3 upbm affinity estimate (log intensity, higher = more binding, comparable within an allelic series) | 8.82 upbm affinity estimate (log intensity, higher = more binding, comparable within an allelic series) | 9.11 upbm affinity estimate (log intensity, higher = more binding, comparable within an allelic series) | – | – |
| GCATATGA | 8.94 upbm affinity estimate (log intensity, higher = more binding, comparable within an allelic series) | 8.6 upbm affinity estimate (log intensity, higher = more binding, comparable within an allelic series) | 8.79 upbm affinity estimate (log intensity, higher = more binding, comparable within an allelic series) | – | – |
| CGGAGACC | 6.9 upbm affinity estimate (log intensity, higher = more binding, comparable within an allelic series) | 7.22 upbm affinity estimate (log intensity, higher = more binding, comparable within an allelic series) | 7.28 upbm affinity estimate (log intensity, higher = more binding, comparable within an allelic series) | – | – |
| CGAAGCAG | 6.89 upbm affinity estimate (log intensity, higher = more binding, comparable within an allelic series) | 7.23 upbm affinity estimate (log intensity, higher = more binding, comparable within an allelic series) | 7.1 upbm affinity estimate (log intensity, higher = more binding, comparable within an allelic series) | – | – |
| ATTTCTAG | 9.13 upbm affinity estimate (log intensity, higher = more binding, comparable within an allelic series) | 8.86 upbm affinity estimate (log intensity, higher = more binding, comparable within an allelic series) | – | – | – |
| ACCCTCGC | 7.12 upbm affinity estimate (log intensity, higher = more binding, comparable within an allelic series) | 7.19 upbm affinity estimate (log intensity, higher = more binding, comparable within an allelic series) | 7.13 upbm affinity estimate (log intensity, higher = more binding, comparable within an allelic series) | – | – |
| GGTATACC | 7.63 upbm affinity estimate (log intensity, higher = more binding, comparable within an allelic series) | 7.37 upbm affinity estimate (log intensity, higher = more binding, comparable within an allelic series) | 7.24 upbm affinity estimate (log intensity, higher = more binding, comparable within an allelic series) | – | – |
